uPA generation – inhibitors of cell surface uPA generation. cell surface uPA generation assay, qHTS. Potency, µM (doses to about 38.3 µM), without a hit: top-dose activity change, negative = inhibition, actives largely listed as inhibitors. actives 0.31% (n = 330,000); active = well fitted inhibition curve with a large enough effect; inconclusive = small, poorly fitted or top-dose-only effect; inactive = no such curve, though single readings can be large or run the other way; tested in mouse RAW 264.7 cells; also: potency is read from the fitted curve at half-maximal effect; nearly all actives have a fitted effect of over 55% in size
DT40 TDP1 CPT – growth inhibition of DT40 Tdp1-/-;hTDP1 cells with camptothecin (screen for TDP1 inhibitors). chicken DT40 Tdp1-/-;hTDP1 cells + 20 nM CPT, ATP luminescence, 48 h. Potency, µM (top dose mostly 46.2 µM), without a hit: top-dose activity change, negative = growth inhibition, usual class: inhibitors. AID 686979. actives 12% (n = 420,000); also: potency is read from the fitted curve at half-maximal effect; nearly all actives have a fitted effect of over 55% in size
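Chicken DT40 Tdp1-/- cells stably complemented with human TDP1 were seeded at 400 cells/well in medium containing 20 nM camptothecin, exposed to pin-transferred compounds, and grown at 37 °C for at least 48 hr. Viability was read as ATP luminescence.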
IL-1B inflam inh – inhibitors of inflammasome signaling (IL-1 beta secretion); THP-1 LPS/ATP IL-1B secretion, AlphaLISA, 16 h; stronger effect = lower value; activity change, % at 57.5 µM; actives 4.7% (n = 360,000); in the data active = activity change below about -50%; inconclusive = mostly about -30% to -49%
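Secreted IL-1B measured by AlphaLISA bead assay after 16 h compound exposure of THP-1 cells; compounds (final up to 57.5 uM) added 1 h before LPS (250 ng/mL) and ATP (1.25 mM) stimulation; lower signal means less secretion.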
TDP1 cell noCPT – qHTS for Inhibitors of human tyrosyl-DNA phosphodiesterase 1 (TDP1): qHTS in cells in absence of CPT | DT40 Tdp1-/- hTDP1 cells, no CPT, ATP luminescence, 48 h | Potency, µM (series often up to 46.2 µM), inactives show at the top dose activity change, negative = growth inhibition, hits mostly inhibitors | actives 15% (n = 420,000); also: potency is read from the fitted curve at half-maximal effect; nearly all actives have a fitted effect of over 55% in size
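Chicken DT40 Tdp1-/- cells complemented with human TDP1, screened without camptothecin (DMSO vehicle only), 400 cells/well. Compounds pin-transferred, cells incubated at 37 °C for at least 48 hr. Growth read as ATP-dependent luminescence (CellTiter-Glo, 30 min at RT).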
HT1080-NT tox – kills 2HG-producing HT-1080-NT fibrosarcoma cells | HT-1080-NT fibrosarcoma viability, CellTiter-Glo ATP luminescence, 48 h | Potency, µM (doses to about 46.1 µM), for the others: top-dose activity, negative = less viability, hits mostly cytotoxic | actives 1.6% (n = 360,000);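 also: NT is the 2HG producing partner of a matched IDH1 knockdown line; potency is read from the fitted curve at half-maximal effect; 0% = DMSO-treated cells and -100% = media-only wells without cells; nearly all actives have a fitted effect of over 55% in size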
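HT-1080-NT fibrosarcoma cells (2HG-overproducing), 750 cells/well in RPMI with 5% FBS, dosed after 2 h and incubated 48 h at 37C. CellTiter-Glo luminescence normalized to DMSO and no-cell wells; concentration-response curves fitted and classed.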
HT1080 IDH1KD tx – HT-1080 IDH1 knockdown cell toxicity (counter line); HT-1080 IDH1 knockdown viability, ATP luminescence, 48 h; Potency, µM (series often up to 46.1 µM), for the others: at the highest dose activity, negative = toxicity, hits mostly cytotoxic; actives 2% (n = 360,000);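 also: potency is read from the fitted curve at half-maximal effect; 0% = DMSO wells and -100% = cell-free medium wells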
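HT-1080-IDH1KD cells (IDH1 knocked down), 750/well in RPMI with 5% FBS, treated with compound 48 h at 37 degrees C. Viability by CellTiter-Glo luminescence, normalised to DMSO and no-cell wells; concentration-response curves classed.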
Numbers without * were called inactive; ? = inconclusive; · = no result given; ! = a repeat was not active; [ ] = remark or other dose. This is a sample that favours compounds with a hit; in the whole collection about 19% have one here. Unless noted, calls follow the shape of the dose curve; as a rule, active = well fitted curve in the direction sought with a large enough effect; inconclusive = small, poorly fitted or top-dose-only effect, or another doubt; inactive = no such curve, though single readings can be large; an effect the other way counts as inactive or inconclusive. Unless noted, % is scaled to controls: 0 for no effect and ±100 for the full control effect.

SMILES | uPA generation | DT40 TDP1 CPT | IL-1B inflam inh | TDP1 cell noCPT | HT1080-NT tox | HT1080 IDH1KD tx
O=C(Nc1cccc(O)c1)c1noc2c1CCc1ccccc1-2 | ? | 16µM*! | -83* | ? | -26% | -28%
CC(C)CC1Nc2ncnc(N3CCN(c4ccccn4)CC3)c2N(Cc2ccc(Cl)cc2)C1=O (stereo not drawn) | -26% | ? | -70*! | 23µM* | ? | ?
Cc1nc(C(F)(F)F)ccc1C(=O)N1CCCCCC1(C)C(=O)NCC(C)C (stereo not drawn) | · | 1% | 36 | -5% | 8% | ?
OCC1OCOC2C(CO)OCOC12 (stereo not drawn) | 2% | -2% | 14 | -4% | 0% | 10%
COc1cccc(C(C)(O)c2nc(-c3cccc(C(F)(F)F)c3)cs2)c1 (stereo not drawn) | · | ? | -7 | ? | 18µM* | ?
Cc1ccc(C(O)c2ncc(-c3cccc(C(F)(F)F)c3)[nH]2)c(C)c1 (stereo not drawn) | · | ? | -23 | ? | ? | -27%
COc1ccc(CNC(=O)C2CCCN(Cc3nc(-c4cccc(C)c4)oc3C)C2)cc1 (stereo not drawn) | -20% | 13µM* | ? | 13µM* | -21% | -22%
CCOc1nc(C#N)nc(N2CCOCC2)n1 | · | ? | · | 11µM* | · | ·
Cc1nn(-c2nnc(NC3CCCCC3)nn2)c(C)c1Br | -5% | -8% | -75* | -4% | 10% | 6%
CCOc1ccccc1CNC(=O)CC(C)n1ccc(C)n1 (stereo not drawn) | · | 0% | · | -10% | · | ·
N#Cc1c(NC(=O)C2CC(c3c(F)cccc3Cl)=NO2)sc2c1CCC2 (stereo not drawn) | 0% | ? | 0 | 0.21µM* | 2% | 9%
CCCn1c2ccc(C)cc2c2nnc(SCCN3CCCCC3)nc21 | -4% | 18µM* | -66* | 21µM* | -24% | ?
COc1ccccc1C1=NN(C(=O)c2ccccc2)C(c2ccc(Br)cc2)C1 (stereo not drawn) | -2% | -6% | -7 | -10% | 27% | 21%
Cc1cccc(CCNC(=O)C2CCC(CNS(=O)(=O)c3c(C)cc(C)cc3C)CC2)c1 (stereo not drawn) | · | ? | · | 16µM* | · | ·
Fc1ccc(COc2ccc(Br)cc2CNCC2CCCO2)cc1 (stereo not drawn) | -4% | ? | -74* | ? | ? | ?
Cc1ccc(NC(=O)c2c(C)nc3sc(C(=O)NC4CCCC4)c(N)c3c2-c2ccco2)c(C)c1 | 6% | 2.9µM* | 19 | 5.2µM* | 3% | 7%
CCCCNC(=O)[C@@H]1CC=C[C@@H]2CCN(CCCC)C(=O)[C@@H]21 | · | -16% | · | ? | · | ·
CC(C)Nc1nc(Cl)nc(N(C#N)CN2C(=O)c3ccccc3C2=O)n1 | -13% | 3% | -99* | -25% | ? | 18µM*
CCCC(=O)Nc1nc(-c2ccc(Cl)s2)cs1 | -26% | 16µM* | 0 | 5.8µM* | -4% | -10%
Cc1ccc(C)c(NC(=O)CCCN2C(=O)C(c3ccccc3)Oc3cccnc32)c1 (stereo not drawn) | · | 18µM* | · | 23µM* | · | ·
O=C(O)CNS(=O)(=O)c1ccc(C2CCCCC2)cc1 | -5% | 0% | 0 | -9% | 11% | 1%
O=C1Nc2ccccc2N=C(c2ccc3c(c2)OCO3)C1N(C(=O)c1ccnc2ccccc12)c1ccccc1 (stereo not drawn) | · | 21µM* | ? | 18µM* | ? | ?
Cc1sc(NC(=O)CSc2ncn(-c3ccccc3)n2)nc1-c1ccccc1 | 1% | ? | 0 | -58% | 9% | -5%
CO[C@H]1C[C@@H]2CC[C@@H](C)[C@@](O)(O2)C(=O)C(=O)N2CCCC[C@H]2C(=O)OC([C@H](C)C[C@@H]2CC[C@@H](O)[C@H](OC)C2)CC(=O)[C@H](C)/C=C(\C)[C@@H](O)[C@@H](OC)C(=O)[C@H](C)C[C@H](C)/C=C/C=C/C=C/1C (stereo partly drawn) | · | 0.01µM* | · | 0.0092µM* | · | ·
CC(=O)NC(C)(c1ccccc1)c1nc(-c2cncnc2)cs1 (stereo not drawn) | · | -11% | 30 | -5% | 13% | 1%
SMILES | uPA generation | DT40 TDP1 CPT | IL-1B inflam inh | TDP1 cell noCPT | HT1080-NT tox | HT1080 IDH1KD tx
COc1cccc(C(C)(O)c2nc(-c3ccccc3C)cs2)c1 (stereo not drawn) | · | ? | 14 | ? | ? | ?
Cc1ccccc1CN(C)CCS(=O)(=O)c1cc(Cl)ccc1Cl | -10% | ? | ? | ? | 16µM* | 13µM*
O=[N+]([O-])c1ccc(-c2cccnc2)cc1 | 1% | 16% | -1 | -18% | 3% | 12%
COc1ccc(N=Nc2ccc(N)nc2N)cc1 | -1% | -21% | -17 | -25% | ? | 18%
O=C(CSc1ccccn1)Nc1nonc1[N+](=O)[O-] | ? | 3.7µM* | -99* | 4.1µM* | 21µM* | ?
Nc1nnnn1-c1ccccc1 | · | -19% | · | -1% | · | ·
COc1cc2c(cc1OC)CN(C(=O)CCNC(=O)c1ccc(Br)cc1)CC2 | 11% | ? | 5 | -7% | 3% | 1%
COc1ccc(N2CCN(C(=O)CSc3nc(-c4ccccc4)no3)CC2)cc1 | · | -3% | · | -16% | · | ·
O=C(COc1cc(O)c2c(=O)c3ccccc3oc2c1)OCc1ccccc1 | -1% | 16% | 6 | -2% | 7% | 11%
CCN1CCN(S(=O)(=O)c2ccc(Cl)c(C(=O)Nc3ccccc3N3CCCC3)c2)CC1 | 4% | ? | -25 | ? | 6% | 4%
C/C(=N\Nc1nc(Cl)c(Cl)cc1Cl)c1ccc(S(=O)(=O)NCc2ccco2)cc1 | -8% | ? | -20 | 21µM* | -2% | -29%
CC1CCN(C(=O)c2ccc3c(c2)NC(=O)/C(=C/c2ccccc2)S3)CC1 | 6% | ? | · | -21% | ? | ?
COc1ccccc1CNC(=O)c1ccc(N2CCOCC2)c([N+](=O)[O-])c1 | 18% | -25% | -55* | -7% | -8% | -5%
Cc1ccc(C(=O)NNC(=O)c2ccc(-n3cncn3)c([N+](=O)[O-])c2)cc1 | 10% | 0% | -11 | -6% | 3% | 2%
CCN1CCN(Cc2ccc(NC(=O)c3ccc(C)c(NC(=O)c4ccc5n[nH]nc5c4)c3)cc2C(F)(F)F)CC1 | 0% | -1% | -7 | -1% | -3% | -7%
